Only some compounds are listed: those with a hit (about 4.8% of all), similar ones and a draw of the others.
MPTP inh = mitochondrial permeability transition pore inhibitors, primary screen, biochemical, isolated mouse mitochondria, absorbance; Ca2+ swelling absorbance, 30 min; inhibition, % at 10 µM; 360,000 compounds, 1.4% hits; AID 602449, 2012;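 active means inhibition of 50% or more, scaled per plate between neutral and stimulator controls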;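 further: 0% = DMSO wells given calcium and 100% = 1 mM EGTA wells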
Beta apoptosis = inhibitors of cytokine-induced beta cell apoptosis, primary screen, luminescence | INS-1E cytokine-induced death, ATP luminescence, 48 h; percent of positive-control rescue, neutral wells zero | 300,000 compounds, 0.8% hits | protection from apoptosis, % (test concentration not listed) | AID 435005, 2010;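 active means Every replicate reaches about 75%, or at least half do and their mean reaches it too, limit read from the data; inconclusive means At least half of replicates reach the limit but their mean does not; inactive means Under half of replicates reach the limit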;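 further: 0% = cytokine-treated negative control wells and 100% = positive control rescue; higher means more ATP so stronger rescue from cytokine killing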
Mdm2-MdmX inh = inhibitors of human Mdm2-MdmX association, primary screen, cell-based, luminescence, split luciferase, SaOS-2, uHTS. Protein Mdm4 (Homo sapiens) + E3 ubiquitin-protein ligase Mdm2 (Homo sapiens), …. SaOS-2 split-luciferase Mdm2/MdmX complementation. inhibition, % at 8 µM. 330,000 compounds, 3% hits;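 active means inhibition of at least 50% at 8 µM in the primary screen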
Target sequence (O15151 whole entry, looked up): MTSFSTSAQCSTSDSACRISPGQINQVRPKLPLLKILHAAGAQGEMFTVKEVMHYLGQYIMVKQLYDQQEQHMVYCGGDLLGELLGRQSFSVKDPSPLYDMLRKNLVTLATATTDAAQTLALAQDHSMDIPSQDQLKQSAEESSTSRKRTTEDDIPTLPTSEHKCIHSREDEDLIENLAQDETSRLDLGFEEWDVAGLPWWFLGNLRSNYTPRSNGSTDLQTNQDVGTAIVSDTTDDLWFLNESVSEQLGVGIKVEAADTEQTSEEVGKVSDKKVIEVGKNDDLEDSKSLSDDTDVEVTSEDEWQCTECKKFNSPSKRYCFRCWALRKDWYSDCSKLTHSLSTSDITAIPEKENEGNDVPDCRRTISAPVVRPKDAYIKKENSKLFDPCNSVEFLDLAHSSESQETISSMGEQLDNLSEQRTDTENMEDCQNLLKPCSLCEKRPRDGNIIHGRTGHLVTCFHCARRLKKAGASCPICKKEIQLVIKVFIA
Target sequence (Q00987 whole entry, looked up): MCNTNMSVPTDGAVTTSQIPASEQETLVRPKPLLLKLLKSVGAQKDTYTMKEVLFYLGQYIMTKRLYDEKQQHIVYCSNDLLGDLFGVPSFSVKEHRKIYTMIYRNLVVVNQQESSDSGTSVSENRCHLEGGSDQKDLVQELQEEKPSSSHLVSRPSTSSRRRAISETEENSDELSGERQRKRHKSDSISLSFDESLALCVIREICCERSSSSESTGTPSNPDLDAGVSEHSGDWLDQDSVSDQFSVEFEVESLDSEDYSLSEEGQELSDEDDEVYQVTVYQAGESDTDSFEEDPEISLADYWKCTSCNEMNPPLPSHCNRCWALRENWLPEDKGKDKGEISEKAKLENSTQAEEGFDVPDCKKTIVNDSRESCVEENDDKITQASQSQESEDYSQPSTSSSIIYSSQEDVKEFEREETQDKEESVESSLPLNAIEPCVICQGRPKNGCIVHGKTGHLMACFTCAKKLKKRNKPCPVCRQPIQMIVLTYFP
Calb FLC = C. albicans growth inhibition with fluconazole, primary screen, CaCi-2 strain, Alamar Blue fluorescence; C. albicans CaCi-2 (fluconazole-resistant clinical isolate) + fluconazole, 48 h; growth inhibition, % (test concentration not listed); 300,000 compounds, 0.57% hits; AID 1979, 2009;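 active means growth inhibition above about 58% in most replicates, limit read from the data, passing the limit was not always enough; inconclusive means exactly half the replicates above a set limit; inactive means most replicates below a set limit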;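 further: all wells also contain fluconazole at 8 µg/ml as a sub-toxic cotreatment; 0% = median of DMSO wells and 100% = median of geldanamycin control wells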
CSC inhib = cancer stem cell viability inhibitors, primary screen, luminescence; cancer stem cell-like cells viability; inhibition, % at 7.5 µM; 300,000 compounds, 1.1% hits; AID 2717, 2010; in the data active means inhibition above about 75%; inconclusive means no clear call, values can overlap the other calls; tested in HMLE shEcad cells
Rh123 counter = fluorescence retest of MPTP screen hits in isolated mitochondria, single concentration; shares compounds with MPTP inh; membrane potential, Rhodamine 123 fluorescence; inhibition, % at 10 µM; 5,000 compounds, 78% hits; AID 624504, 2012; in the data active means inhibition above about 22%;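 further: 0% = DMSO vehicle and 100% = positive control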
MPTP swell DR = mitochondrial permeability transition pore inhibitors, dose response, biochemical, absorbance, uHTS hits; 780 compounds, 58% hits; shares compounds with MPTP inh; IC50, µM; isolated mitochondria swelling; in the data active means IC50 below about 20 µM
MPTP counter DR = fluorescent counter-screen in isolated mitochondria, dose response, counter-screen for MPTP inhibitor project, biochemical, fluorescence, uHTS hits. shares compounds with MPTP inh. 780 compounds, 49% hits. isolated mitochondria counterscreen, fluorescence read-out. IC50, µM; in the data active means IC50 below about 80 µM
Active calls of the source: *.

Results for CC(=O)N1CCN(S(=O)(=O)c2cccc(C(=O)OCc3ccc(C(C)(C)C)cc3)c2)CC1 ?
MPTP inh: 89.5*; Mdm2-MdmX inh: -2.3; Rh123 counter: 90.5*

What do the screens show for `CCCSc1nnc(NC(=O)Nc2ccc(C)cc2)s1`?
MPTP inh: 59.9*; Beta apoptosis: -3.4; Mdm2-MdmX inh: 43.3; Calb FLC: 8.2; CSC inhib: 11.0; Rh123 counter: 75.2*

What do the screens show for `Oc1c(Cl)cc(Cl)cc1/C=N/NC(=S)NC1CC2C=CC1C2` (stereo not given)?
MPTP inh: 88.7*; Mdm2-MdmX inh: 37.2; Calb FLC: 17.5; CSC inhib: 100.2*; Rh123 counter: 62.5*

How did O=C(O)Cn1nnc(-c2ccccc2)c1COc1ccccc1 do in these assays?
MPTP inh: -0.7

Results for O=C(NC1CCN(Cc2ccc(Cl)c(Cl)c2)CC1)c1ccccc1 ?
MPTP inh: 0.2; Mdm2-MdmX inh: 25.9; Calb FLC: -28.9

Results for COc1ccc(C2=Nc3ccccc3N(C(=O)c3cnccn3)C2C(=O)NC2CCCC2)cc1 (stereo not given) ?
MPTP inh: -0.3

How did OC1CC2CCC(C1)N2CCCN1c2ccccc2Sc2ccc(Cl)cc21 (stereo not given) do in these assays?
MPTP inh: 76.2*; Rh123 counter: -16.5; MPTP swell DR: 3.98*; MPTP counter DR: 73.9*

How did Fc1ccccc1CNCCC(Cc1ccccc1)c1ccc2c(c1)OCO2 (stereo not given) do in these assays?
MPTP inh: 85.2*; Beta apoptosis: -10.4; Mdm2-MdmX inh: 25.0; Calb FLC: -67.1; CSC inhib: -17.2; Rh123 counter: -1.2; MPTP swell DR: 5.4*; MPTP counter DR: 16.1*

What do the screens show for `COc1ccc(N2C(=O)c3ccccc3NC(=O)C2C(=O)NCCc2ccccc2F)cc1` (stereo not given)?
MPTP inh: 1.9

What do the screens show for `COc1cc(NC(=O)COc2cc(O)c3c(c2)OC(C)(C)CC3=O)cc(OC)c1OC`?
MPTP inh: 98.8*; Beta apoptosis: 109.6*; Mdm2-MdmX inh: 29.7; Calb FLC: 3.4; CSC inhib: 11.8; Rh123 counter: 98.3*

Results for COc1ccc(C=NNc2ccc([N+](=O)[O-])cc2S(=O)(=O)Nc2ccccc2C(=O)O)cc1OC ?
MPTP inh: 59.7*; Beta apoptosis: 3.8; Mdm2-MdmX inh: -10.4; CSC inhib: 32.9; Rh123 counter: 36.7*

How did O=C(Nc1ccc2ccccc2c1)C(c1ccccc1)n1c(=O)c(-c2cc3ccccc3[nH]2)nc2ccccc21 (stereo not given) do in these assays?
MPTP inh: 7.1

How did CC(C)(C)NS(=O)(=O)c1ccc(NC(=O)C(Sc2ccccc2)c2ccccc2)cc1 (stereo not given) do in these assays?
MPTP inh: 64.6*; Beta apoptosis: 16.1; Mdm2-MdmX inh: 47.4; Calb FLC: inconclusive; CSC inhib: 52.3; Rh123 counter: 72.8*

How did C/C(CC(=O)Nc1cccc(F)c1)=N\NC(=O)c1ccncc1 do in these assays?
MPTP inh: 0.6; Beta apoptosis: -1.1; Mdm2-MdmX inh: 11.4; Calb FLC: -2.5; CSC inhib: 8.9

Results for COc1cccc(-c2cc(NC=O)c3ncc(-c4ccc(C(C)=O)cc4)n3c2)c1 ?
MPTP inh: -0.2

How did COc1ccc(Cc2nnc(NC(=O)C3CCN(C(=O)c4ccco4)CC3)s2)cc1 do in these assays?
MPTP inh: 0.6; Beta apoptosis: 3.7; Mdm2-MdmX inh: 8.8; Calb FLC: -2.2; CSC inhib: 7.1

How did C#CCOCCOCCOCCNc1nc(N2CCN(C(=O)[C@H](CCCN=C(N)N)n3cc(C(N)[C@@H](C)CC)nn3)CC2)nc(N2CCN(C(=O)[C@H](CCCCN)n3cc([C@@H](N)[C@H](C)CC)nn3)CC2)n1 (stereo not given in full) do in these assays?
MPTP inh: 100.6*; Beta apoptosis: 4.4; Mdm2-MdmX inh: -20.2; CSC inhib: -3.3; Rh123 counter: -6.3; MPTP swell DR: 1.47*; MPTP counter DR: >80

Results for CC(=O)c1sc(-c2ccc(Cl)cc2)nc1C ?
MPTP inh: -0.1; Beta apoptosis: 3.7; Mdm2-MdmX inh: -21.1; Calb FLC: 10.6; CSC inhib: -7.3

Results for Cc1cccc(Oc2cnn(C(C)(C)C)c(=O)c2Cl)c1 ?
MPTP inh: 61.5*; Beta apoptosis: 2.4; Mdm2-MdmX inh: 22.9; Calb FLC: -9.1; CSC inhib: 5.0; Rh123 counter: 44.9*

Results for O=C(CCc1ccc(Oc2cc([N+](=O)[O-])cc([N+](=O)[O-])c2)cc1)Nc1cccc(Cl)c1 ?
MPTP inh: 97.2*; Beta apoptosis: -2.0; Calb FLC: -5.4; CSC inhib: 50.8; Rh123 counter: 78.1*

What do the screens show for `COC(=O)c1ccc(N2CCN(S(=O)(=O)c3ccc4ccccc4c3)CC2)c([N+](=O)[O-])c1`?
MPTP inh: 72.5*; Beta apoptosis: 4.8; Mdm2-MdmX inh: -5.2; Calb FLC: -1.1; CSC inhib: -22.1; Rh123 counter: 56.7*

What do the screens show for `C[C@H](O)[C@@H]1C(=O)N2CCc3c([nH]c4ccccc34)[C@@H]2C[C@@H]1N(C)C(=O)c1ccco1`?
MPTP inh: -0.4

Results for COc1cc(CNCCO)cc(Br)c1OCc1ccccc1 ?
MPTP inh: 1.6; Beta apoptosis: 4.3; Mdm2-MdmX inh: 2.3; Calb FLC: -2.5

What do the screens show for `CCCCc1cc(=O)oc2cc(C)cc(O)c12`?
MPTP inh: 85.8*; Beta apoptosis: 0.4; Mdm2-MdmX inh: 22.6; Calb FLC: 49.6; CSC inhib: -12.0; Rh123 counter: 95.5*

What do the screens show for `Oc1ccccc1/C=N/NC(=S)NC1CC2C=CC1C2` (stereo not given)?
MPTP inh: 56.6*; Mdm2-MdmX inh: 13.8; Calb FLC: -0.8; CSC inhib: 53.6; Rh123 counter: 70.4*

How did COC(=O)C1(C(=O)OC)C[C@H](c2cccs2)N(Cc2ccccc2OC)[C@@H]1c1ccc(F)cc1 do in these assays?
MPTP inh: 4.8

Screening data as filed in PubChem BioAssay.
